Screening data: PubChem BioAssay, National Center for Advancing Translational Sciences (NCATS)
SNCA expr inhib = Primary qHTS assay for inhibitors of alpha-synuclein gene (SNCA) expression | Potency, µM (top dose mostly 57.2 µM), for inactives: top-dose activity change, negative = inhibition, most hits filed as inhibitors | HEK-293 SNCA-luciferase knock-in, luminescence, 24 h | AID 1671194, 2021 | hit rate 0.17% among 140,000;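 note: potency is the fitted concentration of half-maximal effect; plate controls were DMSO cells for no effect and cell-free wells for full effect; nearly all actives have a fitted effect of over 45% in size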
GPT2 inh = Primary qHTS assay for inhibitors of Glutamate pyruvate transaminase 2 (GPT2) | Alanine aminotransferase 2 (Homo sapiens), Q8TD30 | Recombinant GPT2, coupled pyruvate oxidase/HRP Amplex Red fluorescence | Potency, µM (doses to about 57.7 µM), for inactives: at the top dose activity change, negative = inhibition, most hits filed as inhibitors | hit rate 0.25% among 100,000 | AID 1671188, 2021; note: potency is the fitted concentration of half-maximal effect; nearly all actives have a fitted effect of over 60% in size
Target sequence (Q8TD30 whole entry, looked up): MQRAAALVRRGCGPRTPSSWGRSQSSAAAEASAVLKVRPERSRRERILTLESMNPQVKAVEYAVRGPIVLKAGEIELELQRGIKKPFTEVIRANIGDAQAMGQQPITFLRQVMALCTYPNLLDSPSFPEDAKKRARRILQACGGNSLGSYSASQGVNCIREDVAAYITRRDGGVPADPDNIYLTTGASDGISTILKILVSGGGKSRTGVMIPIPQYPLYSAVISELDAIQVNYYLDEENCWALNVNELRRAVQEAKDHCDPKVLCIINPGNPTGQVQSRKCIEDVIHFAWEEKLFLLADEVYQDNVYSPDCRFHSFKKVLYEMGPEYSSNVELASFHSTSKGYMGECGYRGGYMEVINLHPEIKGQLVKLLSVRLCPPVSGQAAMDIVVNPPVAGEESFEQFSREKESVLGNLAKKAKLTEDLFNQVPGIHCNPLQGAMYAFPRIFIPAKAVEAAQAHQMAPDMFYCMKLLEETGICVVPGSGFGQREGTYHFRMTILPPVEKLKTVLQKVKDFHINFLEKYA
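Fluorescence read-out: pyruvate from GPT2 turnover coupled to pyruvate oxidase, HRP and Amplex Red (0.2mM ThPP, 0.2U/mL PO and HRP, 50uM Amplex final). Substrates 250uM a-KG, 2mM L-alanine; enzyme 10ng/uL; 30 min RT.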
IP6K1 inhibitor = Primary qHTS assay for small molecule inhibitors of Inositol hexaphosphate kinase 1 (IP6K1). Inositol hexakisphosphate kinase 1 (Homo sapiens), Q92551. IP6K1 kinase, ADP-Glo luminescence, 2 h; active compounds read low. activity change, % (series mostly up to about 58 µM). hit rate 0.81% among 140,000; in the data active = activity change below about -25%
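ADP-Glo luminescence measures ADP made by human IP6K1 during a 2 h RT reaction with ATP/IP6 (mix at 1.3 mM/130 uM); top library doses 57.5 and 19.1 uM final.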
SNCA viab count = GF-AFC viability counterscreen for inhibitors of alpha-synuclein gene (SNCA) expression; HEK-293-SNCA-luc viability, GF-AFC fluorescence, 24 h; Potency, µM (highest dose often 57.1 µM), for inactives: at the highest dose activity change, negative = cytotoxicity, actives largely listed as cytotoxic; hit rate 0.12% among 150,000;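 note: potency is the fitted concentration of half-maximal effect; 0% = DMSO-treated cells and -100% = medium-only wells without cells; nearly all actives have a fitted effect of over 30% in size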
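HEK-293-SNCA-luc cells (1500/well) plated 24 h, then exposed 24 h to a dilution series; GF-AFC added 30 min at 37C, fluorescence 405/540 nm; normalised to medium-only and DMSO wells, Hill fit.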
* = called active by the depositor; i = inactive; ? = inconclusive; . = no result shown; ! = repeats disagree; [ ] = dose if it differs, or a comment. Hits are enriched below; roughly 1% of the tested compounds scored in any of these assays. Unless noted, calls come from the whole dose curve; as a rule, active = well fitted curve in the direction sought with a large enough effect; inconclusive = small, poorly fitted or top-dose-only effect, or another doubt; inactive = no such curve, though single readings can be large; an effect the other way counts as inactive or inconclusive. Unless noted, % is set by controls: 0 for no effect and ±100 for the full control effect.

SMILES	SNCA expr inhib	GPT2 inh	IP6K1 inhibitor	SNCA viab count
CC(=O)NCCNc1nc(-c2ccc(C(=O)N(C)C)cc2)nc2ccccc12	45%	.	.	-8%
CN(C)C/C=C/C(=O)Nc1ccc(C(=O)Nc2cccc(Nc3ncc(Cl)c(-c4c[nH]c5ccccc45)n3)c2)cc1	0.17µM*	4%	-3	?
CN(Cc1ccccc1)c1ccc2cc(S(=O)(=O)N3CCCCC3)ccc2n1	25µM*	.	-1	3%
CCS(=O)(=O)c1ncc(Cl)c(C(=O)N2CCN(c3ccc(OC)cc3)CC2)n1	?	.	-3	14µM*
Cc1ccc(-n2ncc3c(N4CCCCC4)ncnc32)cc1Cl	7.1µM*	.	-4	7%
COc1ccc2c(c1)CN(Cc1ccccc1)C(=O)CCN2CC(O)Cc1ccccc1 (centres undefined)	.	.	0	.
COc1ccc(S(=O)(=O)c2cnc(SCC(=O)Nc3cc(F)ccc3C)[nH]c2=O)cc1Cl	13%	.	8	4%
COc1ccc(CNC(=O)CSc2ncc3c(n2)-c2cc(Cl)ccc2N(Cc2ccccc2)S3(=O)=O)cc1OC	-7%	.	-8	1%
O=C(CCc1nc2cccnc2n1-c1ccccc1)Nc1ccc(Cl)c(Cl)c1	7.1µM*	.	-7	-29%
COc1ccc(CNC(=O)C2CCN(S(=O)(=O)c3cn(C)cn3)CC2)cc1	12%	.	-1	9%
O=C(Nc1ccc(C(=O)N2CCCCC2)cc1)c1nsc2ccccc12	10µM*	.	14	-19%
COc1ccc(CN2CC(Cn3cccc3)Oc3ccncc3[S+]2(=O)[O-])cc1 (centres undefined)	.	.	-9	.
CCOCCCNC(=O)C1CCCN1Cc1cccc(-c2cccc(OC)c2)c1 (centres undefined)	-5%	i	2	-5%
CN1CCN(c2ccc(C(=O)Nc3n[nH]c4ccc(Cc5cc(F)cc(F)c5)cc34)c(NC3CCOCC3)c2)CC1	?	i	-12	27µM*!
Cc1ccc(-n2ncc3c(N4CCCCC4)ncnc32)cc1	0.89µM*	.	14	3%
O=C(c1c(F)cccc1F)N1CCC2(CC1)N=C(c1ccc(Cl)cc1)NO2	-15%	i	3	-7%
Cc1ccc(-c2c(C(=O)CCl)n(CCCO)c3ncnc(N)c23)cc1	.	?	11	24µM*
NC(=O)c1c(OCc2c(F)cc(Br)cc2F)nsc1NC(=O)NCCCCN1CCCC1	6.1µM*	1%	15	?
CCCCCCCCCCCCCC(=O)N[C@H](CO)[C@H](O)c1ccc([N+](=O)[O-])cc1	9.6µM*	-2%	.	-10%
C[C@@H](N)C(=O)N1CCC(n2nccc2NC(=O)Nc2cccc(F)c2)CC1	8%	-18%	-11	-6%
Cn1cc(-c2cnc3[nH]cc(CC(=O)NCc4cccc(F)c4)c3c2)cn1	21%[87.6 µM]	-7%[88.5 µM]	-16	-1%[87.6 µM]
COc1ccc(-c2ccc(C(=O)NC(C)C)c(Cl)c2)nn1	.	.	-11	.
COc1ccccc1CNC[C@@H]1C=C(C)[C@H](Cc2nc3c(C)cccc3[nH]2)C[C@H]1C(C)C	?	-9%[88.5 µM]	6	35µM*
Clc1ccc2ncc(-c3cccc(NC4CNC4)n3)n2c1	0.61µM*	?	-4	-30%
C[C@H](C(=O)NCCN1CCOCC1)C1CC[C@@]2(C)Cc3sc(-c4ccccc4)nc3[C@@H](C)[C@@H]2[C@H]1O (some centres undefined)	0.79µM*	2%	-3	2%
SMILES	SNCA expr inhib	GPT2 inh	IP6K1 inhibitor	SNCA viab count
Cc1ccc(-n2nc3c(=O)n(CCCC(=O)NC(C)c4ccccc4)nc(C)c3c2C)cc1 (centres undefined)	28µM*	.	0	2%
Cc1ccc(S(=O)(=O)c2nc(-c3ccccc3)oc2N2CCCCCC2)cc1	-12%	.	11	-27%
NC(=O)CSc1oc(-c2ccco2)nc1S(=O)(=O)c1ccc(Cl)cc1	-23%	.	-22	6%
Cc1nnc2ccc(N3CCC(N[S+](=O)([O-])c4ccccc4)CC3)nn12	.	.	-3	.
CC(C)C[C@@H](C=O)NC(=O)[C@H](CC(C)C)NC(=O)[C@H](CC(C)C)NC(=O)OCc1ccccc1	0.61µM*	3%	.	?
Cc1ccc(/C=C/c2onc(C)c2S(=O)(=O)N2CCC(C(=O)NCc3ccco3)CC2)cc1	3%	.	4	-4%
Cc1cn2nnc(C(=O)NCc3ccc(OC(C)C)cc3)c2c(=O)[nH]1	-27%	1%	-7	12%
COc1c/c(=C2\C=c3ccccc3=N2)[nH]/c1=C\c1[nH]c(C)cc1C	.	i	-12	4.7µM*
O=C(c1ccc(Cl)cc1)N1CC2(CCCN2CC2CCCCC2)Cc2ccccc21 (centres undefined)	-6%	?	3	3%
CN1CCN(Cc2ccc(NC(=O)Nc3ccc(Oc4cc(NC(=O)C5CC5)ncn4)cc3)cc2C(F)(F)F)CC1	0.48µM*	?	-5	?
CC(=O)NCC(=O)N1[C@H]2CC[C@H]1c1cc(Nc3ncc(C(F)(F)F)c(NC4CCC4)n3)ccc12	?	i	.	-21%
COCCNC[C@@H]1C=C(C)[C@H](Cc2nnc(-c3ccc(OC)cc3)o2)C[C@H]1C(C)C	?	?	22	32µM*
Cc1nn(-c2ccccc2)c2c1C(C1CC1)N(C1CCCN(C(=O)c3ccccc3F)C1)C2=O (centres undefined)	.	.	14	.
COc1ccccc1Nc1ccnc(N2CCCC(C(=O)NCCc3ccccc3)C2)n1 (centres undefined)	8%	i	14	-20%[12.5 µM]
CCOC(=O)[C@H]1C[C@]2(CCCCN(CCOC)C2=O)N(C(=O)COC(C)=O)[C@H]1c1ccccc1	.	.	-2	.
CCOC(=O)c1ccc(N2C(=O)c3n[nH]c(-c4cccs4)c3C2c2ccc(Cl)cc2Cl)cc1 (centres undefined)	?	.	-11	22µM*
Cn1ncc2c(C(=O)N3CCN(Cc4ccccc4)CC3)cc(-c3ccccc3C(F)(F)F)nc21	.	.	9	.
COc1ccc(OC)c(CN2CCCn3nc(C)c(-c4ccccc4OCc4ccccc4)c32)c1	?	i	1	4µM*
CC(C)N1[N]C(=C2C=c3cc(O)ccc3=N2)c2c(N)ncnc21	-26%	0.61µM*	.	?
Cc1ccc(CN2C(=O)C(=O)c3cc(Br)cc(C)c32)cc1	22µM*	.	-9	?
CCOC(=O)c1ccc(N2C(=O)c3n[nH]c(-c4ccco4)c3C2c2ccc(OCC)cc2)cc1 (centres undefined)	20µM*	.	24	?
CC(C)c1cccc(C(C)C)c1NC1=NS(=O)(=O)c2ccccc21	-2%	.	14	-25%
CN(Cc1ccno1)Cc1cn(C)nc1-c1ccc(C2CCCCC2)cc1	-5%	i	-3	4%
CC(=O)NC1(C)CCN(Cc2ccccc2-c2ccc3c(ccn3C)c2)C1 (centres undefined)	9%[87.6 µM]	?	-12	-4%[87.6 µM]
CC1=C[C@@H](CNCc2ccccc2)[C@H](C(C)C)C[C@H]1Cc1nc2c(C)cccc2[nH]1	?	-2%[88.5 µM]	-9	35µM*
